Data published in PubChem BioAssay (Tox21).
Active and inactive are the calls of the source. Calls come from the whole dose curve; as a rule, active = well fitted cell-killing curve with a large enough effect in the repeat runs; inconclusive = weak or mixed curves, or effect the other way; inactive = flat fitted curve, though single readings scatter.

experiment: qHTS assay to identify small molecule HDAC inhibitors - cell viability counter screen (AID 1259365); conditions: HCT-116 viability, CellTiter-Glo ATP luminescence, 2 h; series mostly up to 92.4 µM; activity change, negative = cytotoxicity: at the top concentration; note: nearly all actives have a fitted effect of over 50% in size
Summary of the method: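 After overnight seeding at 1,500 cells per well, wild-type HCT-116 cultures took up compounds in DMSO for 2hr at 37 C. Viable cell content came from luminescence with CellTiter-Glo.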
% is set by controls: 0 for no effect and ±100 for the full control effect; potency is the fitted concentration of half-maximal effect.

Compound	activity change, negative = cytotoxicity	Potency
C#CCO	-0.977% (inactive)	
CC(=O)[O-].CC(=O)[O-].O.O.[Zn+2]	-2.1% (inactive)	
COC(=O)c1ccccc1S(=O)(=O)NC(=O)Nc1nc(C)nc(OC)n1	-5.05% (inactive)	
CCOC(=O)CCN(SN(C)C(=O)Oc1cccc2c1OC(C)(C)C2)C(C)C	-3.33% (inactive)	
[Cl-].[Cl-].[Sn+2]	1.64% (inactive)	
CCn1cc[n+](C)c1 (tested in a mixture with another compound)	1.67% (inactive)	
CCCCn1cc[n+](C)c1 (tested in a mixture with another compound)	-0.897% (inactive)	
C#CCC1=C(C)C(OC(=O)C2C(C=C(C)C)C2(C)C)CC1=O (centres undefined)	-0.0943% (inactive)	
CO/N=C(/C1=NOCCO1)c1ccccc1Oc1ncnc(Oc2ccccc2Cl)c1F	1.27% (inactive)	
CC(C)C(Nc1ccc(C(F)(F)F)cc1Cl)C(=O)OC(C#N)c1cccc(Oc2ccccc2)c1 (centres undefined)	-3.71% (inactive)	
CC1(C)C(C=C(Cl)Cl)C1C(=O)OC(C#N)c1ccc(F)c(Oc2ccccc2)c1 (centres undefined)	-10.3% (inactive)	
CCOP(=O)(OCC)Oc1cc(C)nc(C(C)C)n1	3.18% (inactive)	
Clc1ccc(C(Cl)(Cl)Cl)cc1Cl	-0.534% (inactive)	
Cc1c([N+](=O)[O-])cc2c(c1[N+](=O)[O-])C(C)(C)CC2(C)C	-8.27% (inactive)	
CCC1COC(Cn2cncn2)(c2ccc(Cl)cc2Cl)O1 (centres undefined)	-4.1% (inactive)	
CCCN	-4.52% (inactive)	
CSSC	-0.256% (inactive)	
C#CC1(O)CCCCC1	-0.412% (inactive)	
CN=C=O	0.449% (inactive)	
CNC(=O)CSP(=O)(OC)OC	3.15% (inactive)	

Compound	activity change, negative = cytotoxicity	Potency
CN	-0.129% (inactive)	
CCCCON=O	0.0434% (inactive)	
CCCCC(CC)COC(=O)OOC(C)(C)C (centres undefined)	1.33% (inactive)	
Nc1cc(Cl)ccc1Cl	1.36% (inactive)	
CSC1=N[C@@](C)(c2ccccc2)C(=O)N1Nc1ccccc1	-0.632% (inactive)	
CCCC[N+]1(C)CCCC1 (tested in a mixture with another compound)	14.1% (inactive)	
CCC(C)Nc1c([N+](=O)[O-])cc(C(C)(C)C)cc1[N+](=O)[O-] (centres undefined)	-9.16% (inactive)	
C=CCOC(=O)c1ccccc1N	1.46% (inactive)	
CCOP(=S)(OCC)SC(CCl)N1C(=O)c2ccccc2C1=O (centres undefined)	-8.68% (inactive)	
C[C@]12Cc3cn[nH]c3C[C@@H]1CC[C@@H]1[C@@H]2CC[C@@]2(C)[C@H]1CC[C@]2(C)O	3.07% [at 42.5 µM] (inactive)	
CC(=O)[O-].CC(=O)[O-].O.O.O.[Pb+2]	2.57% (inactive)	
CCCCCCCCCCCCCCn1cc[n+](C)c1	-21.6% (inactive)	
COc1nc(C)nc(NC(=O)NS(=O)(=O)c2ccccc2Cl)n1	-1.23% (inactive)	
CC(=O)[O][Sn]([c]1ccccc1)([c]1ccccc1)[c]1ccccc1		54.5 µM (active)
O=C(Nc1ccc(F)cc1F)c1cccnc1Oc1cccc(C(F)(F)F)c1	-9.56% (inactive)	
CNN	-1.25% (inactive)	
Clc1cc(Cl)c(-c2cc(Cl)c(Cl)cc2Cl)cc1Cl	-2.7% [at 42.5 µM] (inactive)	
C=CC(=C)C	2.63% (inactive)	
Clc1ccc(C(c2ccc(Cl)cc2)C(Cl)Cl)cc1		inactive
